PubChem BioAssay
Results filed as inconclusive are left out. The source made the active and inactive calls.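 Rule for the calls, unless noted: active = aptamer binding inhibition above 30%, about 3 SD of noise from non-fluorescent compounds; inactive = inhibition at or below 30%.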

How the values were obtained:
[1] = rapamycin-like changes in RPL19A-GFP expression – cell-based, S. cerevisiae, multiplex flow cytometry, primary screen (AID 1862; in the data active = percent of DMSO control GFP below about 86%;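 note: lower values mimic rapamycin by blocking the RPL19A rise seen in DMSO cells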); conditions: S. cerevisiae RPL19A-GFP strain, flow cytometry fluorescence, 3 h; at 10 µM; stronger effect = lower value
[2] = TOR pathway GLN3 branch reporter MEP2-GFP changes – S. cerevisiae, multiplex flow cytometry, primary screen (AID 1867;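 active = GFP response, as percent of the DMSO control, above the screen-wide mean plus 3 SD, about 139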;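 note: median GFP channel fluorescence of barcode-gated MEP2-GFP cells measured by flow cytometry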); conditions: S. cerevisiae MEP2-GFP strain, 3 h, at 10 µM, stronger effect = higher value, 100% means same as DMSO wells
[3] = TOR pathway RTG branch CIT2 reporter changes – S. cerevisiae, GFP fusion, multiplex flow cytometry, primary screen (AID 1870;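 active = percent response above a set limit, the screen-wide mean plus 3 SD, cut at about 130% in these data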;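 note: barcoded CIT2-GFP strain pooled with four other GFP strains with rapamycin as positive control; median GFP fluorescence per well over plate mean of DMSO wells so 100% = DMSO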); conditions: S. cerevisiae CIT2-GFP expression, 3 h, at 10 µM, stronger effect = higher value
[4] = TOR pathway LAP4-GFP level changes – S. cerevisiae, multiplex flow cytometry, primary screen (AID 1873;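 active = GFP signal, as percent of the solvent control, above the screen mean plus 3 SD, about 149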); conditions: S. cerevisiae LAP4-GFP expression, 3 h, at 10 µM, stronger effect = higher value
[5] = yeast AGP1-GFP level changes, GLN3 branch – cell-based, multiplex flow cytometry, S. cerevisiae, primary screen (AID 1887;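 active = GFP signal above the screen-wide mean plus 3 SD, that is over about 124.5% of the solvent control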;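 note: AGP1-GFP fusion strain of S. cerevisiae within a five-strain barcoded multiplex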); conditions: 3 h, at 10 µM, stronger effect = higher value
[6] = reduced mouse 2C T cell binding to pMHC/ICAM-1 vesicles – MLPCN validation set, flow cytometry, LFA-1/ICAM-1 modulator project, pilot screen (AID 2523;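 active = response below a set limit, under 55% cells CD8-positive and vesicle-bound, and CD8 cells' 90th-percentile brightness under 279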;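 for vesicle binding response: mean PE anti-B7-1 fluorescence of CD8+ cells relative to row control; 100% = QL9-loaded vesicles with DMSO vehicle in the same plate row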); conditions: 2C mouse CD8+ T cells, at 7 µM, stronger effect = lower value; double positive events: measured here: CD8+/vesicle+ event percentage
[7] = molecular target: Integrin beta-1 (Homo sapiens) + Integrin alpha-4 (Homo sapiens) (UniProt P13612+P05556); test: alpha4beta1 integrin LIBS antibody binding reduction – U937 cells, HUTS-21 mAb, flow cytometry, validation set, VLA-4 allosteric modulator project, pilot screen (AID 2674;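 active = inhibition above 50%, about 3 SD of the validation set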;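 note: antibody binding induced by the VLA-4 ligand LDV present at three times its Kd; 0% = LDV ligand with antibody and no compound and 100% = antibody without LDV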); conditions: HUTS-21 LIBS mAb binding, at 6.7 µM, stronger effect = higher value, binding induced by LDV ligand
Sequence of Integrin beta-1 (Homo sapiens) + Integrin alpha-4 (Homo sapiens) (P05556 whole entry, looked up): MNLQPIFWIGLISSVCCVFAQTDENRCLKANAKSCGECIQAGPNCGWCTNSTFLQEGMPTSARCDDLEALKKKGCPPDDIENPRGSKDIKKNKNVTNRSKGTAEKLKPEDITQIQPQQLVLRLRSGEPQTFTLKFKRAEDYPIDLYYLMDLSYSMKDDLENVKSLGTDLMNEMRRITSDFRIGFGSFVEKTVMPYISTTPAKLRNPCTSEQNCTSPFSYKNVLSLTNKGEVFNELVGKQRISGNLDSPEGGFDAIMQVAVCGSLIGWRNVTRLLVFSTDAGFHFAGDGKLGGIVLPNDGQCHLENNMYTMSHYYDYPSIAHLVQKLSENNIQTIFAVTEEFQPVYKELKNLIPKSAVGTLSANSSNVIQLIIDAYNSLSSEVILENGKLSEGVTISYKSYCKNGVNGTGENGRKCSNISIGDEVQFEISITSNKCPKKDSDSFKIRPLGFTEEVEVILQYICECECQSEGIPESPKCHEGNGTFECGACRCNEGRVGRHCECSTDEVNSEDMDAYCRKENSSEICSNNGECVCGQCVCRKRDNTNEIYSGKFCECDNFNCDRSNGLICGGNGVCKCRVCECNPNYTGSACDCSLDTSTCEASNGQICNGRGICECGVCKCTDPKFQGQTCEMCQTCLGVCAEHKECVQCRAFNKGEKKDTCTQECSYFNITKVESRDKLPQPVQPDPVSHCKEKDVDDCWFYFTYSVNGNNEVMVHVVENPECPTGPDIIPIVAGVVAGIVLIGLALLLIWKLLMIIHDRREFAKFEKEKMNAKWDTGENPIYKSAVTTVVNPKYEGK
Sequence of Integrin beta-1 (Homo sapiens) + Integrin alpha-4 (Homo sapiens) (P13612 whole entry, looked up): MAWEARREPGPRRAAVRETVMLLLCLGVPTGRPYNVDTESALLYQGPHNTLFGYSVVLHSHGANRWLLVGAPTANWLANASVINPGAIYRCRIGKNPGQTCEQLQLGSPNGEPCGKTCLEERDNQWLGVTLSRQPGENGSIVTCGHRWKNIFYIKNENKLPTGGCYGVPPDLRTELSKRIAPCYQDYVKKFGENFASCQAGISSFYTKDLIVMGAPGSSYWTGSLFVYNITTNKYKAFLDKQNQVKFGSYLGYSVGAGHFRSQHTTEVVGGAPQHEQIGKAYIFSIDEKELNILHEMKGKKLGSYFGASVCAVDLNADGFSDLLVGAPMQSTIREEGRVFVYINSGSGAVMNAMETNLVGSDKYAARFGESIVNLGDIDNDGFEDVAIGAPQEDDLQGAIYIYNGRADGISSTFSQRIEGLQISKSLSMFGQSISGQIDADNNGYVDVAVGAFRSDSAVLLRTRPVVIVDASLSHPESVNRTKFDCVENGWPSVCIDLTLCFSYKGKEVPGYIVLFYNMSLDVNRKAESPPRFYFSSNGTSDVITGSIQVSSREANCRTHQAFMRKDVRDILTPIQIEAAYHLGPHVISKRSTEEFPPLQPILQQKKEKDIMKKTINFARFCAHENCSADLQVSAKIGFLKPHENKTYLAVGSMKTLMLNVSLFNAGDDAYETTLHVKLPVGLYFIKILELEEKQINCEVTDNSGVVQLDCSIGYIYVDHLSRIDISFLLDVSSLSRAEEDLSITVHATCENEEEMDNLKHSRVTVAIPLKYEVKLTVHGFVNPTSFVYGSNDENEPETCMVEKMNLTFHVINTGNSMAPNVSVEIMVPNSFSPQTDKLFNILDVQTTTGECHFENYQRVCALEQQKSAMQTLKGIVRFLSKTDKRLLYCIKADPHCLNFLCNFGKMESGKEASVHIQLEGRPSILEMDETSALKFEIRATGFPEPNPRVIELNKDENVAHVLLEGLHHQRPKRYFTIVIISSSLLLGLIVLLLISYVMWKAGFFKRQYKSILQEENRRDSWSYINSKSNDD

[8] = calorie-restriction mimetic ROS inhibitors, yeast – validation compound set, pilot screen (AID 2706;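 active = superoxide response below 65% of plate, a cut near 3 SD across the whole screen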;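 note: yeast exposed to compound for one week at 30 degrees C before staining; 100% = mean of all compound wells on the same plate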); conditions: S. cerevisiae aging, superoxide DHE fluorescence; at 10 µM; stronger effect = lower value
[9] = molecular target: Beta-adrenergic receptor kinase 1 (Homo sapiens) (UniProt P25098); test: GRK2 binders displacing RNA aptamer, biochemical, validation, human GRK2, bead flow cytometry (AID 488806); conditions: bead-bound GRK2, FAM-aptamer displacement, at 10 µM, stronger effect = higher value
Sequence of Beta-adrenergic receptor kinase 1 (Homo sapiens) (P25098 whole entry, looked up): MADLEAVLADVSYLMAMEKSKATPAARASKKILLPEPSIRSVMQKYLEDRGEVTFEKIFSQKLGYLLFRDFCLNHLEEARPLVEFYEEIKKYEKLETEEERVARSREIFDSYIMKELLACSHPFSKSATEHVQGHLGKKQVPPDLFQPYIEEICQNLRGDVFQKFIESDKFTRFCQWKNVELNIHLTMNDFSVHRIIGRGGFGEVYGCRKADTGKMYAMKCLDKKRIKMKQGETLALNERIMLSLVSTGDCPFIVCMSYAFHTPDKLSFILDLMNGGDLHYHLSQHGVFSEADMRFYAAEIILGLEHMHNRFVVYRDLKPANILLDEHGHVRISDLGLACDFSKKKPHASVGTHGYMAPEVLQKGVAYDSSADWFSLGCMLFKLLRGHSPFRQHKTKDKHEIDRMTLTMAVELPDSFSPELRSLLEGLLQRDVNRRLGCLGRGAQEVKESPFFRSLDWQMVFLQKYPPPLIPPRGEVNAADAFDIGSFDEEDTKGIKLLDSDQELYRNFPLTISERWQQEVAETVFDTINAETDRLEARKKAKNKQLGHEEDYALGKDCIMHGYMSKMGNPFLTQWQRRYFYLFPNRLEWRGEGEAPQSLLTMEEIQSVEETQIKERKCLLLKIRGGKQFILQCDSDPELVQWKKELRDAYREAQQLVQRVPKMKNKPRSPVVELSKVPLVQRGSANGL

[10] = molecular target: Beta-2 adrenergic receptor (Homo sapiens) (UniProt P07550); test: agonist-induced loss of surface beta2AR – cell-based, FAP fluorogen, flow cytometry, validation set, pilot screen (AID 504459;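 active = percent response above 42, roughly 3 SD of non-fluorescent test compounds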;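 note: agonist-driven loss of surface beta2AR via internalization measured by FAP dye flow cytometry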); conditions: Am2.2-beta2AR cells, at 10 µM, stronger effect = higher value
Sequence of Beta-2 adrenergic receptor (Homo sapiens) (P07550 whole entry, looked up): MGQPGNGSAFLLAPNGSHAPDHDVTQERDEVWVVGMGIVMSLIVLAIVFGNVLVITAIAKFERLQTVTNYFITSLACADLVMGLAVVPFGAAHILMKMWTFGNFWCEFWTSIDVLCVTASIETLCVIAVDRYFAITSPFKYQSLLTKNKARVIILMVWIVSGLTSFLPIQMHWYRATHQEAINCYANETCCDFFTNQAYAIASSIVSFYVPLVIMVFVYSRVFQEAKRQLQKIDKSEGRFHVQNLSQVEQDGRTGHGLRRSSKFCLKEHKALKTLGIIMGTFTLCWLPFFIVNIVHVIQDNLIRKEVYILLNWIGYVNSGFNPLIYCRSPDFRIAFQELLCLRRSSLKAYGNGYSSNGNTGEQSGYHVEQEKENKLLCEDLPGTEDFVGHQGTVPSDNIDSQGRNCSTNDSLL

[11] = molecular target: AP-2 complex subunit beta (Homo sapiens) (UniProt P63010); test: beta-arrestin/AP2 interaction blockers – biochemical, validation set, GST-AP2 beads, flow cytometry, pilot screen (AID 504541;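 active = inhibition above 54%, about 3 SD of non-fluorescent compounds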;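 note: AP2 carries R879A mutation and is captured from E. coli lysate; bead-bound FITC arrestin peptide fluorescence measuring arrestin peptide binding to AP2; 0% = DMSO wells and 100% = excess unlabeled arrestin peptide control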); conditions: FITC arrestin peptide, at 10 µM, stronger effect = higher value, AP2 beta2 appendage fragment, R879A mutant
Sequence of AP-2 complex subunit beta (Homo sapiens) (P63010 whole entry, looked up, the tested form may be a part, one chain of several): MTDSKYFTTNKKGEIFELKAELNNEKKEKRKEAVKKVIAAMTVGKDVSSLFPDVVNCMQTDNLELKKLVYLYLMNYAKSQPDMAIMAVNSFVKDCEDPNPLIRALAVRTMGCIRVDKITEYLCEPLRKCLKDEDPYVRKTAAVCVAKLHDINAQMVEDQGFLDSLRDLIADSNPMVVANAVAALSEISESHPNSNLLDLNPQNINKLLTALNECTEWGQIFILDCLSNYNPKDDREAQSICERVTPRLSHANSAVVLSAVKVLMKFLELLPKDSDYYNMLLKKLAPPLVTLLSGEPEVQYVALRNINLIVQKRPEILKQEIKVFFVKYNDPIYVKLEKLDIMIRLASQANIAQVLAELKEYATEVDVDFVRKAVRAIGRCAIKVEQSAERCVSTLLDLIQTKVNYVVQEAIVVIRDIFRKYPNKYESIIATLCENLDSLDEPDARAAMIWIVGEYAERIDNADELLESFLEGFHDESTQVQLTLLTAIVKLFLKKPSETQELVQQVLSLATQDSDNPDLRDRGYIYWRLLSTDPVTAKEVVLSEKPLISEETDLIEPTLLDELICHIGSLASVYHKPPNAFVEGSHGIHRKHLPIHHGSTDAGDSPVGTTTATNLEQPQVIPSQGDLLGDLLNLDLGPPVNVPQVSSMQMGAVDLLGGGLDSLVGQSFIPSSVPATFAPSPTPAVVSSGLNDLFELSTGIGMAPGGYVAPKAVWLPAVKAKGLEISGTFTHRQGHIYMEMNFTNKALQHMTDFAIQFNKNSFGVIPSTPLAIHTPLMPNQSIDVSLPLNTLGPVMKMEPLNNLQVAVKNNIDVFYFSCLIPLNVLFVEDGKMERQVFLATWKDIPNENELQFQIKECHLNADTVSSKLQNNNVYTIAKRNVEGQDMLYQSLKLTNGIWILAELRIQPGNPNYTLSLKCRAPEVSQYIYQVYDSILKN

[12] = cytosolic pH regulators acting via V-ATPase – S. cerevisiae, pHLuorin, HTS validation (AID 504600; in the data active = response above about 15%;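 note: plate controls were DMSO for no effect and reference compound for full effect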); conditions: V-ATPase proton transport, at 10 µM, stronger effect = higher value
[13] = test system: anti-desmoglein-3 scFv antibody binding to human DSG3; test: blockers of pathogenic pemphigus antibody–desmoglein-3 binding – biochemical, validation compound set, bead-based, flow cytometry, pilot screen (AID 588368;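 active = binding below the plate cutoff, the plate median minus 3 SD, with a reading above zero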;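 note: signal is the median channel fluorescence of bead-bound GFP antibody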); conditions: Protein G beads, DSG3-Fc, scFv-GFP binding, at 10 µM, stronger effect = lower value
[14] = Nile Red efflux blockade in pump-expressing yeast – validation compound set, multiplex, phenotypic, pilot screen (AID 588506;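 active = efflux inhibition above 0.42, the validation set average plus 4 SD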;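 note: Nile Red retained in cells so higher fluorescence means more efflux inhibition; 0 = negative control wells and 1 = enniatin B 25 µM full block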); conditions: S. cerevisiae pump-expressing triplex, Nile Red efflux flow cytometry; at 10 µM; stronger effect = higher value; the pumps come from Candida albicans
[15] = molecular target: ATP-binding cassette sub-family B member 6 (Homo sapiens) (UniProt Q9NP58); test: blockers of ABCB6-driven porphyrin uptake – K562-ABCB6 cells, flow cytometry, validation set, pilot screen (AID 588550;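 active = inhibition above the screen-wide mean plus 3 SD, about 51%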;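 note: 0% = DMSO wells and 100% = benzethonium chloride 70 µM positive control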); conditions: K562-ABCB6 porphyrin accumulation, 1 h, at 10 µM, stronger effect = higher value
Sequence of ATP-binding cassette sub-family B member 6 (Homo sapiens) (Q9NP58 whole entry, looked up): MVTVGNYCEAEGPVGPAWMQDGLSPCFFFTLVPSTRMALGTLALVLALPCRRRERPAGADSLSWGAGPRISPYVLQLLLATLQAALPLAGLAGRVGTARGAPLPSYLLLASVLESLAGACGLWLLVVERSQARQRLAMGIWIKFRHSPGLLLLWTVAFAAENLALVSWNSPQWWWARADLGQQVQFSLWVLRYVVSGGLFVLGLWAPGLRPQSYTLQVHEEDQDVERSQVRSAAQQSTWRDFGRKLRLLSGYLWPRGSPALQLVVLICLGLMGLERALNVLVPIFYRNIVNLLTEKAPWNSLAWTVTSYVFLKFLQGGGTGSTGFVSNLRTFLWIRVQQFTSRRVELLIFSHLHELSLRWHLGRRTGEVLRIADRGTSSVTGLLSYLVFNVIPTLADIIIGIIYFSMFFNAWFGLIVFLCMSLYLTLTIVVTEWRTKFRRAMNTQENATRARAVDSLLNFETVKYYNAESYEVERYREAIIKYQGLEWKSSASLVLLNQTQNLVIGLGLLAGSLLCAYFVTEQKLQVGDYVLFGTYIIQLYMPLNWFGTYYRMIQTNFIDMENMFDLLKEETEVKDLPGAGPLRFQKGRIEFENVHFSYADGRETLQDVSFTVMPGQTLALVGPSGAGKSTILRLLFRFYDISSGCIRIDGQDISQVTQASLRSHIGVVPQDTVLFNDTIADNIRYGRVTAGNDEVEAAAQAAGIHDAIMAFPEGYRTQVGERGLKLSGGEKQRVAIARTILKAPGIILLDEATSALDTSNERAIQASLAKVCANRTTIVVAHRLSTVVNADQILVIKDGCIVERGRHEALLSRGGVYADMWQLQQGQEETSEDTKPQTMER

[16] = AML differentiation inducers, ER-HoxA9 marrow cells – cell-based, GFP/MAC1 double positive, flow cytometry, validation set, primary screen (AID 588685;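 active = differentiation response of at least 50%, scaled between solvent and reference control, from cells with both markers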;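 note: compound exposure lasts four days before antibody staining and flow analysis; 0% = DMSO wells and 100% = 5 µM fulvestrant positive control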); conditions: stronger effect = higher value, normalized: vehicle 0, fulvestrant 100

| Structure (SMILES) | percent of DMSO control GFP [1] | GFP response vs DMSO [2] | percent response of DMSO control [3] | GFP response vs DMSO [4] | GFP response, % of DMSO [5] | double positive events [6] | vesicle binding response [6] | inhibition [7] | superoxide response (% of plate) [8] | aptamer binding inhibition [9] | response [10] | inhibition [11] | response [12] | binding (% of control) [13] | efflux inhibition (fraction of control) [14] | inhibition [15] | differentiation response [16] |
| --- | --- | --- | --- | --- | --- | --- | --- | --- | --- | --- | --- | --- | --- | --- | --- | --- | --- |
| Cc1nc2ccccc2n1CC(O)Cn1c2ccccc2c2ccccc21 (stereo not drawn) | 90.9% (inactive) | 115% (inactive) | 101% (inactive) | 78.7% (inactive) | 91.9% (inactive) | 62.2% | 174% (inactive) | 4.52% (inactive) | 97.8% (inactive) | 2% (inactive) | 8.04% (inactive) | -4.66% (inactive) | -1.44% (inactive) | 104% (inactive) | 0.19 (inactive) | 9% (inactive) | -1.64% (inactive) |
| Cc1nc2ccccn2c(=O)c1CCN1CCC(C(=O)c2ccc(F)cc2)CC1 | 103% (inactive) | 105% (inactive) | 104% (inactive) | 101% (inactive) | 104% (inactive) | 56.6% | 166% (inactive) | -26.6% (inactive) | 95.8% (inactive) | 0% (inactive) | -22.4% (inactive) | 51.2% (inactive) | -1.11% (inactive) | 106% (inactive) | -0.025 (inactive) | 2% (inactive) | -10.4% (inactive) |
| COc1ccccc1CCn1cnc2c3cc(C)ccc3n(C)c2c1=O | 100% (inactive) | 106% (inactive) | 105% (inactive) | 108% (inactive) | 98.8% (inactive) | 56.6% | 138% (inactive) | -27.9% (inactive) | 94.8% (inactive) | -1% (inactive) | -8.23% (inactive) | 9.65% (inactive) | -3.34% (inactive) | 101% (inactive) | -0.31 (inactive) | -9% (inactive) | -14.8% (inactive) |
| COc1ccc(C(=O)CCN2CCc3cc(OC)c(OC)cc3C2)cc1 | 104% (inactive) | 116% (inactive) | 107% (inactive) | 70.3% (inactive) | 99.7% (inactive) | 59% | 115% (inactive) | 1.12% (inactive) | 111% (inactive) | 2% (inactive) | 2.49% (inactive) | -1.91% (inactive) | -2.28% (inactive) | 96.7% (inactive) | 0.42 (inactive) | 13% (inactive) | 4.97% (inactive) |
| COc1cc2c(cc1OC)C(=S)NC(C)(C)C2 | 102% (inactive) | 106% (inactive) | 100% (inactive) | 95.3% (inactive) | 102% (inactive) | 60.1% | 1280% (inactive) | -11.9% (inactive) | 110% (inactive) | 0% (inactive) | 0.62% (inactive) | 22% (inactive) | -4.8% (inactive) | 101% (inactive) | 0.08 (inactive) | -13% (inactive) | 6.11% (inactive) |
| CC(=O)N1CCn2c3c(c4cc(C)ccc42)CCCC31 (stereo not drawn) | 99.7% (inactive) | 102% (inactive) | 98.3% (inactive) | 123% (inactive) | 111% (inactive) | 62% | 208% (inactive) | 0.59% (inactive) | 122% (inactive) | 0% (inactive) | 14.2% (inactive) | 61.1% (active) | 4.65% (inactive) | 110% (inactive) | 0.38 (inactive) | -1% (inactive) | -4% (inactive) |
| COc1ccc(NC(=O)C2CCCN2C(=O)OC(C)(C)C)cc1 (stereo not drawn) | 102% (inactive) | 102% (inactive) | 100% (inactive) | 92.3% (inactive) | 99.9% (inactive) | 69.5% | 107% (inactive) | 2.55% (inactive) | 53.3% (active) | 0% (inactive) | -5.75% (inactive) | -4.29% (inactive) | -0.27% (inactive) | 102% (inactive) | -0.38 (inactive) | 8% (inactive) | -5.68% (inactive) |
| Cc1ccc(NC(=O)CSc2nc(O)c(Cc3ccccc3)c(=O)n2-c2ccccc2)cc1 | 103% (inactive) | 105% (inactive) | 94.2% (inactive) | 99.3% (inactive) | 102% (inactive) | 65% | 210% (inactive) | -6.68% (inactive) | 95.4% (inactive) | 3% (inactive) | 3.5% (inactive) | 16.9% (inactive) | -1.44% (inactive) | 97.7% (inactive) | -0.17 (inactive) | 9% (inactive) | 1.22% (inactive) |
| CC(C)COCC1CC2(CC(C)(c3csc(N)n3)OC2=O)C(=O)O1 (stereo not drawn) | 105% (inactive) | 97.2% (inactive) | 102% (inactive) | 84.8% (inactive) | 102% (inactive) | 60.8% | 78.1% (inactive) | -9.79% (inactive) | 93% (inactive) | 5% (inactive) | -1.1% (inactive) | 0.87% (inactive) | -4.21% (inactive) | 94% (inactive) | 0.14 (inactive) | -16% (inactive) | -4.64% (inactive) |
